Source: PubChem BioAssay (NCATS)
“And” between values parts separate entries of the source, which are not always exact repeats. Identical values can stand only once. Records with an inconclusive call do not appear. More than one record can exist for a structure, and the calls need not agree. The source made the active and inactive calls. Unless noted, the call rests on the fitted dose curve; in most records, active means well fitted curve in the direction sought with a large enough effect; inconclusive means small, poorly fitted or top-dose-only effect, or another doubt; inactive means no such curve, though single readings can be large; an effect the other way counts as inactive or inconclusive.

Tests used:
[1] = Cell Viability - N2a (AID 540); settings: N2a mouse neuroblastoma cell viability; activity change, negative = cytotoxicity: at 92.2 µM (top of the series);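 further: plate controls were DMSO alone for no effect and tamoxifen control for full effect; nearly all actives have a fitted effect of over 45% in size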
How it was run: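 N2a mouse neuroblastoma, 1500 cells/well, 5 hr settle; compound 40 hr, 37 °C; CellTiter-Glo 20 min RT; luminescence; Hill-fit AC50.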

[2] = Cell Viability - H-4-II-E (AID 543);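 further: cells exposed to compound for 40 hours; nearly all actives have a fitted effect of over 35% in size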; further: potency means the concentration at half of the fitted maximal effect
How it was run: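 qHTS, rat hepatoma H-4-II-E, 1500 cells/well; 40 hr compound exposure, 37 °C; CellTiter-Glo ATP luminescence after 20 min RT; AC50 by standard Hill fit.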

[3] = Cell Viability - LYMP2-017 (AID 972);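 further: cells exposed to compound for 24 hours at 37 °C; nearly all actives have a fitted effect of over 55% in size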; further: potency means the concentration at half of the fitted maximal effect; on activity change, negative = cytotoxicity: on the % scale 0 is the no-effect control and ±100 the full control effect
How it was run: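 Luminescent ATP read-out (CellTiter-Glo, 30 min RT) reports viable cell number. Cells: human lymphoblastoid line, 2500 per well, 5 hr preincubation, 24 hr compound exposure at 37 C. AC50 is derived from qHTS concentration-response data using the standard Hill model.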

[4] = Cell Viability - LYMP2-018 (AID 985);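 further: plate controls were DMSO only for no effect and tetraoctylammonium bromide at 92 µM for full effect; nearly all actives have a fitted effect of over 50% in size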
How it was run: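 2500 cells/well; 5 hr 37 C; cmpd 24 hr 37 C, complete medium; CellTiter-Glo 30 min RT; luminescence. Tetraoctylammonium bromide positive control. AC50 via Hill fit.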

[5] = target: Estrogen receptor (Homo sapiens) (UniProt P03372); experiment: qHTS assay for small molecule agonists of estrogen receptor alpha signaling (AID 588514; calls by dose curve;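 further: 0% = vehicle only and 100% = reference agonist; nearly all actives have a fitted effect of over 70% in size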)
Chain of Estrogen receptor (Homo sapiens) (P03372 whole entry, looked up): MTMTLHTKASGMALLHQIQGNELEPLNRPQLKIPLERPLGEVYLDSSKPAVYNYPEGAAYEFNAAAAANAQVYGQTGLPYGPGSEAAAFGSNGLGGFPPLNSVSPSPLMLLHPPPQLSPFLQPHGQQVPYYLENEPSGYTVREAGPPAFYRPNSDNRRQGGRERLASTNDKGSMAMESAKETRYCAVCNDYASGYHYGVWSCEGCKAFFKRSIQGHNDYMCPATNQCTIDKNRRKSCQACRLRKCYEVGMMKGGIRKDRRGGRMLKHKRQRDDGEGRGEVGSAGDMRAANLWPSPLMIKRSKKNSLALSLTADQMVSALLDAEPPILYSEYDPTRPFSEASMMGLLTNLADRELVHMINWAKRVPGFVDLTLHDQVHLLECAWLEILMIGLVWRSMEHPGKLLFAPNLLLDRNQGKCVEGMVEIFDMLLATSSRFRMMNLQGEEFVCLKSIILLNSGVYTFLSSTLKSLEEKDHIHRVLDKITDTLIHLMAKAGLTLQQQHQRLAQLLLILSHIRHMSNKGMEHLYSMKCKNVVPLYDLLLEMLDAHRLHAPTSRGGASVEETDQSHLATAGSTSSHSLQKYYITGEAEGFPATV
How it was run: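 Read-out: CCF4 fluorescence from a beta-lactamase reporter in ER-alpha-UAS-bla HEK 293 cells after 18 hrs of compound exposure at 37 C. Normalized to 20 nM 17-beta-estradiol (100%) and DMSO (0%).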

[6] = qHTS assay for cell viability of HEK293 cells (AID 743288); settings: ATP luminescence (CellTiter-Glo), 18 h; max response: stronger effect = lower value; further: on the % scale 0 is the no-effect control and ±100 the full control effect; nearly all actives have a fitted effect of over 50% in size
How it was run: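 ATP luminescence (CellTiter-Glo) reports metabolically competent cell number after parental HEK293 cells, 2,000/well, were treated with DMSO-dissolved compounds for 18 h at 37 C; reagent incubation 30 min, room temperature.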

[7] = qHTS assay for cell viability of the p53RE-bla HCT-116 cell line (AID 743292); further: on the % scale 0 is the no-effect control and ±100 the full control effect; nearly all actives have a fitted effect of over 55% in size
How it was run: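 Quantitative high-throughput format: compounds in DMSO were pinned onto p53RE-bla HCT-116 cells (4,000/well) and incubated 16 h at 37 C. Total intracellular ATP, read by CellTiter-Glo luminescence, reflects viable cell number.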

[8] = Cell Viability - LYMP2-020 (AID 986);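 further: cells exposed to compound for 24 h at 37 °C; plate controls were DMSO only for no effect and tetraoctylammonium bromide at 92 µM for full effect; nearly all actives have a fitted effect of over 55% in size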
How it was run: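 qHTS, 2500 cells/well; 5 hr then 24 hr compound exposure, 37 C; CellTiter-Glo luminescence after 30 min RT; ATP decrease taken as cytotoxicity; AC50 via Hill equation; tetraoctylammonium bromide positive control.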

[9] = target: Glucocorticoid receptor (Homo sapiens) (UniProt P04150); experiment: qHTS assay for small molecule antagonists of glucocorticoid receptor signaling (AID 588533; active means well fitted inhibition curve with a large enough effect in the signal ratio, with a control signal flat, not every such curve was filed as active; the % refers to the signal ratio;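 further: cells stimulated with 2 nM dexamethasone as agonist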; further: potency means the concentration at half of the fitted maximal effect)
Chain of Glucocorticoid receptor (Homo sapiens) (P04150 whole entry, looked up): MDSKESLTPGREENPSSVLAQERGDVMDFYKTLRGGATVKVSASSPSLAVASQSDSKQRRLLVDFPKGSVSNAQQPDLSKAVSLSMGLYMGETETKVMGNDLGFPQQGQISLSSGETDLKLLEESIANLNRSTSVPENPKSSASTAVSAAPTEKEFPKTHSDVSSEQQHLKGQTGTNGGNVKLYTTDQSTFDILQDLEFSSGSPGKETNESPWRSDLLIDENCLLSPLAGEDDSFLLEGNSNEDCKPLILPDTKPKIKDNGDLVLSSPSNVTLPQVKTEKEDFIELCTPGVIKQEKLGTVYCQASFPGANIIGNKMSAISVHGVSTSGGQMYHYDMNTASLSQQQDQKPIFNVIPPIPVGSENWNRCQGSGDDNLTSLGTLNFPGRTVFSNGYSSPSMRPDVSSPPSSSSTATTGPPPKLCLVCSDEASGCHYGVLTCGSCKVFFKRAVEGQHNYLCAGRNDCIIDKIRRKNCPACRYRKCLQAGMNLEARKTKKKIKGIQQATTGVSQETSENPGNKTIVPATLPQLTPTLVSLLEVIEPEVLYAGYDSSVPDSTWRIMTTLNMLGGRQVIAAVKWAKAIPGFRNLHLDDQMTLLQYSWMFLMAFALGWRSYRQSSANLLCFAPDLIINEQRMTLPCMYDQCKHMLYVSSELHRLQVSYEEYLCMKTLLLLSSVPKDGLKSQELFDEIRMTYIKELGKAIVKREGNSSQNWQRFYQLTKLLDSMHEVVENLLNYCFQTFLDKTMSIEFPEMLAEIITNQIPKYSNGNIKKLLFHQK
How it was run: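 Antagonist-mode qHTS: compound titrations added to GRE-bla HeLa cells, then dexamethasone 2 nM final; 18 h, 37 C. CCF4 FRET fluorescence normalized to dexamethasone and DMSO; IC50 from Hill fit.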

[10] = target: Peroxisome proliferator-activated receptor gamma (Homo sapiens) (UniProt P37231); experiment: qHTS assay for small molecule antagonists of peroxisome proliferator-activated receptor gamma signaling (AID 588537; active means well fitted inhibition curve with a large enough effect in the signal ratio, with a control signal flat, not every such curve was filed as active; the % refers to the signal ratio;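 further: reporter cells co-stimulated with 50 nM rosiglitazone agonist during compound treatment; % of control where 0% means no effect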)
Chain of Peroxisome proliferator-activated receptor gamma (Homo sapiens) (P37231 whole entry, looked up): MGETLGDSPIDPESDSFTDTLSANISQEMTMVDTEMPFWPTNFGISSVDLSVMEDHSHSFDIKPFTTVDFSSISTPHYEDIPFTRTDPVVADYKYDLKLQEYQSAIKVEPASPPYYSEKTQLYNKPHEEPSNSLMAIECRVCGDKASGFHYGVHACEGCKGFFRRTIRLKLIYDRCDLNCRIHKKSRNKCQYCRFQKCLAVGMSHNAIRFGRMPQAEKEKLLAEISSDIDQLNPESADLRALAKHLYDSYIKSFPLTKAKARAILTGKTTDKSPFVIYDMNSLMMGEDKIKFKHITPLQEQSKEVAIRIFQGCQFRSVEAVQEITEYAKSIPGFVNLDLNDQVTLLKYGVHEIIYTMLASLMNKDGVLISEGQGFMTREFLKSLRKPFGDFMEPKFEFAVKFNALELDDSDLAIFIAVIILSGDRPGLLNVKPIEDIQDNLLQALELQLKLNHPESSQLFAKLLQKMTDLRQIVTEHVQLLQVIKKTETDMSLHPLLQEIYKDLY
How it was run: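 Cell-based beta-lactamase assay; GW9662 served as the antagonist control. Stimulation used rosiglitazone, final 50 nM, 16 h, 37 C.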

[11] = target: Retinoic acid receptor RXR-alpha (Homo sapiens) (UniProt P19793); experiment: qHTS assay for small molecule agonists of retinoid X receptor alpha signaling (AID 588544; calls by dose curve;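 further: 0% = DMSO basal wells and 100% = reference agonist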)
Chain of Retinoic acid receptor RXR-alpha (Homo sapiens) (P19793 whole entry, looked up): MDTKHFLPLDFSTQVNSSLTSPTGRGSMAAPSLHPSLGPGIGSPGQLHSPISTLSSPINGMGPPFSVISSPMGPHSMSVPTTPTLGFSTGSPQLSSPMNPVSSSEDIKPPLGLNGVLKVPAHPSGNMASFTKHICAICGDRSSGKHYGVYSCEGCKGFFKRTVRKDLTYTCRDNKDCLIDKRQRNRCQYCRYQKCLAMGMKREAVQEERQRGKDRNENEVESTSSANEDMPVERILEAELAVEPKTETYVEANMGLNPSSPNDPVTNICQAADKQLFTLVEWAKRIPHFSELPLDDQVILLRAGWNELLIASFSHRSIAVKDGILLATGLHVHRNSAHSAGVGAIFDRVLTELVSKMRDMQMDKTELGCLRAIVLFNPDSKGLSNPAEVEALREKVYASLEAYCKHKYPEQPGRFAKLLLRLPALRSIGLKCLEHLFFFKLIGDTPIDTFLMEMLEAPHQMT

[12] = qHTS assay to identify small molecules that stimulate interleukin-8 (IL-8) secretion (AID 651758; active means well fitted activation curve with a large enough effect in the signal ratio; the % refers to the signal ratio; further: potency means the concentration at half of the fitted maximal effect; on activation: 0% is about no effect)
How it was run: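 Secreted IL-8 measured homogeneously by TR-FRET (two labelled anti-IL-8 antibodies, 1-3 h at room temperature) after a 16 h, 37 C compound treatment of THP-1 cells at 2000 cells/well.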

[13] = MultiTox-Fluor Cytotoxicity Assay - LYMP1-001 - Live Cells (AID 947);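 further: 0% = DMSO only and full inhibition = tetraoctylammonium bromide control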
[14] = target: Bile acid receptor (Homo sapiens) (UniProt Q96RI1); experiment: qHTS assay for small molecule antagonists of farnesoid X receptor signaling (AID 588526; calls by dose curve; further: on the % scale 0 is the no-effect control and ±100 the full control effect)
Chain of Bile acid receptor (Homo sapiens) (Q96RI1 whole entry, looked up): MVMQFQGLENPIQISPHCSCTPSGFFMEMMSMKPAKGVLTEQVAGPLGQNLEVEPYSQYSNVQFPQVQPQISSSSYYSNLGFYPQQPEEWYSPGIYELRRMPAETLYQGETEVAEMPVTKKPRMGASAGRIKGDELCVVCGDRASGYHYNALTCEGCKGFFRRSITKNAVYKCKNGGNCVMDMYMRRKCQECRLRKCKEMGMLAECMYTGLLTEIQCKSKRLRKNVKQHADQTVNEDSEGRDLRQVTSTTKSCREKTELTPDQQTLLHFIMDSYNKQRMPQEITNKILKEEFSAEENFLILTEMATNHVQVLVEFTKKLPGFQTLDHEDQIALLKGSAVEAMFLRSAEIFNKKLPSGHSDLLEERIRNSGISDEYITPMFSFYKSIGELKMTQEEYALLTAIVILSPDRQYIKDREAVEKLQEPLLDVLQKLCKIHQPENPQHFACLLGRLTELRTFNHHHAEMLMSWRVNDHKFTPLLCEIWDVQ
How it was run: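 Beta-lactamase reporter antagonist mode: HEK293T FXR-UAS-bla cells, titrated compound, CDCA stimulation, 16 h 37 C, CCF4 dye 2 h RT. Data normalized to CDCA 50 uM and DMSO; Hill-fit IC50.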

[15] = target: Peroxisome proliferator-activated receptor delta (Homo sapiens) (UniProt Q03181); experiment: qHTS assay for small molecule antagonists of peroxisome proliferator-activated receptor delta signaling (AID 588535; active means well fitted inhibition curve with a large enough effect in the signal ratio, with a control signal flat, not every such curve was filed as active; the % refers to the signal ratio)
Chain of Peroxisome proliferator-activated receptor delta (Homo sapiens) (Q03181 whole entry, looked up): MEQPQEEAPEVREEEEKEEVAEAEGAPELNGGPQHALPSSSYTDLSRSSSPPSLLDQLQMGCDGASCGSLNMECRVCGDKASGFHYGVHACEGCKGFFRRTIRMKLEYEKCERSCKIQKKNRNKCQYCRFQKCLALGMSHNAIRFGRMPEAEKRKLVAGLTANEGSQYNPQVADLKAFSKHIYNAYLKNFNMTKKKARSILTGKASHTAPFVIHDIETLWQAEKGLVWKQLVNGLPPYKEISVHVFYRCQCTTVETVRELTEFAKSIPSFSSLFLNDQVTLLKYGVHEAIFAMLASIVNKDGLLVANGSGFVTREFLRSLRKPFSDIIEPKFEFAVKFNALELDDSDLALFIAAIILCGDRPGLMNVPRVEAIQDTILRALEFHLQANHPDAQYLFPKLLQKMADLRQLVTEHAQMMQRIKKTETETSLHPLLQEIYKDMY
How it was run: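 Antagonist-mode qHTS using GeneBLAzer PPAR-delta-UAS-bla HEK293T cells; compound exposure 18 hrs at 37 C over a titration. Ratiometric CCF4 fluorescence at 460/530 nm; concentration-response points fitted to the Hill equation.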

O=Nc1ccc(Nc2ccccc2)cc1
active: activity change, negative = cytotoxicity [1] -115% | Potency [2] 31.6 µM

O=C1c2ccccc2C(=O)C1(O)O
inactive: Potency [3] | Potency [4] | Potency [5] | max response [6] -12.1% | Potency [7]

C=CC1CO1 (stereo not drawn)
inactive: Potency [2] | Potency [4] | Potency [8] | Potency [9] | Potency [10] | Potency [11]

Nc1ccc2c(c1)C(=O)c1ccccc1C2=O
inactive: Potency [4] | Potency [9] | max response [6] -13.3% and -4.81%

CCCCCCc1ccc(-c2ccc(C#N)cc2)cc1
inactive: Potency [2] | Potency [8] | Potency [11] | Potency [12] | max response [6] -6.02%

NC(=O)Nc1nc2ccccc2[nH]1
inactive: activity change, negative = cytotoxicity [1] -4.08% | Potency [2] | Potency [13] | Potency [8] | Potency [5] | Potency [14] | max response [6] -5.65% | Potency [7]

O=C(Cl)c1ccc([N+](=O)[O-])cc1
inactive: Potency [3] | Potency [8] | Potency [5] | Potency [9] | outcome [15] | Potency [11] | Potency [12]

O=c1[nH]ncc2ccccc12
inactive: Potency [2] | Potency [3] | Potency [4] | Potency [5] | Potency [9] | max response [6] 0.756% | Potency [7]

Nc1ccccc1O
inactive: Potency [13] | Potency [3] | Potency [4] | Potency [8] | Potency [5]
active: Potency [12] 66.8 µM

OCC(CO)(CBr)CBr
inactive: Potency [13] | Potency [4] | Potency [8] | Potency [14] | Potency [9] | outcome [15] | Potency [10] | Potency [11] | Potency [12] | max response [6] -6.95% and -8.44%

CCCCCCCCOc1ccc(C(=O)O)cc1
active: Potency [12] 66.8 µM
inactive: activity change, negative = cytotoxicity [1] -7.43% | Potency [4] | Potency [14] | Potency [9]

c1c[nH]cn1
inactive: activity change, negative = cytotoxicity [1] -11.6% | Potency [2] | Potency [5] | Potency [9] | Potency [12] | max response [6] -0.708% | Potency [7]

C=CC(=O)CC
inactive: Potency [2] | Potency [13] | Potency [8] | Potency [14] | Potency [11] | Potency [7]

CCCCC(CC)COP(=O)(OCC(CC)CCCC)OCC(CC)CCCC (stereo not drawn)
inactive: Potency [3] | Potency [8] | Potency [9] | outcome [15] | Potency [10] | max response [6] -14.3% | Potency [7]

c1ccc(COCc2ccccc2)cc1
inactive: activity change, negative = cytotoxicity [1] -4.56% | Potency [2] | Potency [13] | Potency [3] | Potency [5] | Potency [14] | Potency [9] | Potency [10] | Potency [11] | Potency [12] | max response [6] 0.589% | Potency [7]

C=CC(=O)OCCCCCCOC(=O)C=C
39.8 µM (active) and inactive: Potency [9]
inactive: Potency [14] | outcome [15] | Potency [10] | max response [6] -28.7% and -17.5%
active: Potency [2] 39.8 µM | Potency [3] 39.8 µM

COc1ccc(C)cc1N
inactive: Potency [2] | Potency [13] | Potency [3] | Potency [5] | Potency [9] | max response [6] -15%

O=C(O)/C=C/c1ccc(/C=C/C(=O)O)cc1
inactive: activity change, negative = cytotoxicity [1] -20.9% | Potency [2] | Potency [13] | Potency [8] | Potency [9] | Potency [11] | Potency [7]

CC(=O)CC(=O)Nc1ccccc1
inactive: activity change, negative = cytotoxicity [1] -10.9% | Potency [13] | Potency [3] | Potency [8] | Potency [14] | Potency [9] | outcome [15] | Potency [10] | Potency [12] | Potency [7]

Cc1cc(-c2ccc(N=Nc3cc(S(=O)(=O)O)c4ccccc4c3N)c(C)c2)ccc1N=Nc1cc(S(=O)(=O)O)c2ccccc2c1N
inactive: Potency [5]

CCCCCCCC/C=C\CCCCCCCC(=O)N(CCO)CCO
inactive: Potency [8] | Potency [5] | Potency [14] | outcome [15] | Potency [7]
active: activity change, negative = cytotoxicity [1] -111% | Potency [2] 39.8 µM

CCN(CC)c1ccc2c(C)cc(=O)oc2c1
inactive: Potency [13] | Potency [4] | Potency [10] | Potency [7]
